About 25 (0.04%) of roughly 59,000 compounds were called active. The rule behind the calls is not given here. The full list was thinned out, with actives kept by preference.
Test: qHTS Assay for Spectroscopic Profiling in Resorufin Spectral Region
Conditions: Compound fluorescence, resorufin region 547/598 nm, buffer
Text: NIH Molecular Libraries Screening Centers Network [MLSCN] NIH Chemical Genomics Center [NCGC] […] Occasionally, the artifactual effect may originate from the compound#s own spectral or other biophysical properties which generally tend to track its assay concentration. Pre-screening/profiling the library with respect to the compounds# spectral properties should help one exclude false positives early on. While the most informative fluorescent profiling data set is obtained by performing a full excitation and emission scan of each well by using a monochromator-based plate reader, such an approach is practical only on a very limited scale as scanning each well requires long time. An alternative approach, applied here, is to perform plate reader scans using selected excitation and emission wavelength pairs to generate a multidimensional relational database that correlates compound concentration and the respective relative fluorescence intensity at a given wavelength set. A standard curve of resorufin present on each plate as six-point concentration series, was used to compute a normalized fluorescence response, termed dye-equivalent concentration, for each compound at each concentration.
NCGC Assay Protocol Summary: Buffer: 100 mM Tris buffer, pH 8.0 Dye standard plate: The wells in columns 1 through 4 of a Kalypsys polypropylene 1536-well compound plate were filled with standard solutions of fluorophore corresponding to the spectral region of interest. Solutions of resorufin were placed in the following wells: M1, N1: 3 mM, M2, N2: 300 uM, M3, N3: 30 uM, M4, N4: zero (DMSO), O1, P1: 3 uM, O2, P2: […], O3, P3: 300 nM, O4, P4: zero (DMSO). Assay Steps: Six uL of buffer were dispensed to 1536-well Greiner black plates. Compounds and dye standards (23 nL) were transferred via Kalypsys PinTool. The plates were incubated for 15 min at room temperature, and then read on ViewLux (Perkin-Elmer) High-throughput CCD imager using 547 nm and 598 nm excitation and emission filter set. Keywords: NIH Roadmap, MLSCN, MLI, MLSMR, qHTS, NCGC, Resorufin, Fluorescent Profiling.

Max dye-equivalent concentration, inactive:
Cc1ccc(S(=O)(=O)NCCN2CCOCC2)cc1C
COc1ccc(-n2ncc3c(N4CCc5ccccc54)ncnc32)cc1
CC(=O)N1CCC(C(=O)Nc2nc(-c3ccccc3)ns2)CC1
Cc1cnc(CNc2cc(-c3c(C)noc3C)ncn2)cn1
COc1ccc(CC(NC(C)=O)C(=O)NC2CCN(C(=O)Nc3ccc(C#N)cc3)CC2)cc1OC (centres undefined)
CN(C(=O)CSc1nnnn1-c1ccccc1)C1CCCCC1
O=c1[nH]nc(CSCc2ccccc2Cl)[nH]1
Cc1cc(C)c2nc(N3CCCC3)c(C#N)cc2c1
CS(=O)(=O)Nc1cccc(-c2cncnc2Nc2ccccc2)c1
CC(c1nnc(SCC(=O)Nc2sccc2C#N)n1-c1ccc(Cl)cc1)N(C)C (centres undefined)
CCN(CC)Cc1c(C(=O)OC)nnn1-c1nonc1N
COc1ccc(S(=O)(=O)NC(CC(=O)NCc2ccccc2OC)c2ccco2)cc1 (centres undefined)
C=CCn1c(COc2ccccc2C)nnc1SCC(=O)O
O=C1CSC(=O)N1CCOCCN1C(=O)CSC1=O
Cc1cccc(-n2c(N)cc(=O)nc2SC(C)C(=O)NC2CCCCC2)c1 (centres undefined)
NS(=O)(=O)c1cc2c(cc1Cl)NC(C(Cl)Cl)NS2(=O)=O (centres undefined)
CCN1C(=O)/C(=C\N2CCN(c3cccc(Cl)c3)CC2)SC1=S
C[N+]1(CCNC(=O)/C=N/O)CCCCC1
O=C(O)C1OC(C(=O)O)C2C1C(F)(F)C2(F)F (centres undefined)
COc1cc(OC)c(C(=O)NC2CC(C)(C)NC(C)(C)C2)cc1OC
CCOc1cc(C2C(C(=O)OC)=CN(C3CCCC3)C=C2C(=O)OC)cc(Br)c1O
O=C(Nc1ccccc1)c1cccnc1Nc1ccccc1
CCOc1ccc(C(C)C)cc1S(=O)(=O)n1nc(C)cc1C
CO[C@@H]1/C=C\O[C@]2(C)Oc3c(C)c(O)c4c(O)c(c(CN(C)C)c(O)c4c3C2=O)NC(=O)/C(C)=C\C=C[C@@H](C)[C@@H](O)[C@H](C)[C@@H](O)[C@H](C)[C@H](OC(C)=O)[C@@H]1C
Cn1c(SCc2c(F)cccc2Cl)nnc1-c1cnccn1
O=C(Nc1cnccn1)c1cccnc1
COc1ccccc1N1CCN(C(=O)c2c(-c3c(Cl)cccc3Cl)noc2C)CC1
CCOCC(=O)Nc1cc(OC)c(Cl)cc1OC
C=CCn1c(SCc2csc(C)n2)nc2scc(-c3ccc(C)o3)c2c1=O
O=C(Nc1ccc(Cl)cn1)Nc1cccs1
CCOC(=O)N1CCC(Nc2c(NCCCN3CCN(c4ccc(OC)cc4)CC3)c(=O)c2=O)CC1
Cc1nc2cnc(Nc3ccccc3)nc2n(C[C@H]2CCCO2)c1=O
Cc1cc(N2C(=O)c3ccc(C(=O)NCc4ccccc4)cc3C2=O)no1
COc1cc(OC)cc(C(=O)NCCSCc2ccco2)c1
COCCn1c(=O)[nH]c2cc(C(=O)NCc3cccnc3)ccc2c1=O
COc1ccc(CCNC(=O)c2ccc3c(c2)NC(=O)C(N2CCOCC2)S3)cc1OC (centres undefined)
C=CCn1c(SCC(=O)NC23CC4CC(CC(C4)C2)C3)nc(O)cc1=O
CCOC(=O)N1CCN(C(=O)CSc2nnc(-c3c[nH]c4ccccc34)n2CCOC)CC1
Nc1cc(=O)nc(SCc2ccccc2)n1Cc1ccco1
COc1cc2[nH]c(=S)n(CCN3CCCCC3C)c(=O)c2cc1OC (centres undefined)
Cc1ccc(CNC(=O)C2CC(=O)N(C3CCCCCCC3)C2)cc1 (centres undefined)
CCOC(=O)N1CCN(C(=O)Cc2ccc(-n3c(=S)[nH]c4ccccc4c3=O)cc2)CC1
CSc1ccc(-c2c(C#N)c(N)nc3c2c(C)nn3-c2ccccc2)cc1
Cc1nc2ccccc2cc1O
O=C(COc1ccc2c3c(c(=O)oc2c1)CCC3)NC1CCCCC1
Cc1cc(C)c2[nH]c(=O)c(C(c3nnnn3Cc3ccc4c(c3)OCO4)N3CCCC3)cc2c1 (centres undefined)
CCC(C)Sc1nc2c(c(=O)[nH]c(=O)n2C)n1CC(O)COc1cccc2ccccc12 (centres undefined)
COc1cccc(C(=O)c2cc3ccc(O)cc3oc2=O)c1
Cc1ccc(S(=O)(=O)N2CCOCC2)cc1C(=O)NCc1ccc(F)cc1
CCOc1ccc(NC(=O)CCS(=O)(=O)c2cccc3nsnc23)cc1
O=C1[C@@H]2C(Cc3ccc(O)cc3)NC3(C(=O)Nc4ccc(F)cc43)[C@@H]2C(=O)N1c1ccc(F)cc1 (some centres undefined)
COc1ccc(-c2c3c(=O)n(C)c(=O)n(C)c3cn2NC(C)=O)cc1
COC(=O)c1ccc(NC(=O)CSc2nnc(CNc3ccc(OC)cc3)n2C)cc1
O=C(NCCCN1CCN(c2ccccc2F)CC1)C1CCC(=O)N1C1CCCCC1 (centres undefined)
CCOCCCN1C(=O)CN(C2CCCCC2)C(=O)C1c1ccc(OCC)c(OC)c1 (centres undefined)
O=C1N=C(N2CCOCC2)CS1
CCOC(=O)CSc1nc2c(sc(=S)n2CCc2ccccc2)c(=O)n1Cc1ccco1
COc1ccc(O)c(C(=O)c2cnc3onc(C(C)C)c3c2)c1
COC(=O)c1ccc(Oc2nc(Nc3ccc(F)cc3)nc(N3CCCC3)n2)cc1
CN1CCN2c3ccccc3Cc3ccccc3[C@@H]2C1
CCOC(=O)c1c(C)[nH]c(C)c1C(=O)CSc1nc(N)cc(N)n1
Cn1c(-c2ccc(C(=O)c3ccccc3)s2)nc2ccccc21
Cc1cc(C)cc(OCc2nnc(SCC(=O)OC3CCCCC3)o2)c1
COCCN(C(=O)CCC(=O)Nc1ccccn1)C(C(=O)NCCC(C)C)c1ccc(OC)cc1 (centres undefined)
O=C(CN1CCOCC1)Nc1ccc(NC(=O)CN2CCOCC2)c(Cl)c1
COc1ccc2c(CC(=O)Nc3nnc(C4CC4)s3)coc2c1
Cc1cccc(C)c1NC(=O)CCCSc1nnc(-c2ccco2)n1-c1ccccc1
CCOc1ccc(N(CC(=O)NCc2ccc(OC)cc2)S(=O)(=O)c2c(C)noc2C)cc1
CCNc1ncc2nc(CCc3ccccc3)c(=O)n(-c3ccc(OC)cc3)c2n1
Cc1ccc(NC(=O)NCC(c2cccnc2)N2CCOCC2)cc1 (centres undefined)
CCOC(=O)C1CCN(C(=O)CC2C(=O)N(Cc3ccccc3)C(C)c3nc4ccccc4n32)CC1 (centres undefined)
O=C1C(=O)N(CCN2CCOCC2)C(c2ccccn2)/C1=C(/O)c1ccc(Cl)cc1 (centres undefined)
Cn1c(SCC(=O)OC2CCCCC2)nnc1-c1ccc(S(=O)(=O)N2CCCC2)cc1
COc1ncc2nc(-c3ccc(Cl)cc3)c(=O)n(C)c2n1
O=c1c(-c2ccc(F)cc2)nc2cncnc2n1-c1ccccc1
Cn1cccc1C(=O)N1CCC[C@@]2(CCN(Cc3nccs3)C2)C1
CCC(=O)N(Cc1cc2cc(OC)ccc2[nH]c1=O)c1ccccc1C
COc1ccc(-n2c(SCC(=O)NCc3cccs3)nnc2-c2ccoc2C)cc1
CCOc1ccc(Cn2c(SCCCCC#N)nc3c2c(=O)n(C)c(=O)n3C)cc1OCC
Cn1c(=NC(=O)c2cnccn2)sc2ccccc21
c1ccc2c(Nc3ccncc3)nc(-c3ccc4c(c3)OCO4)nc2c1
CCOc1c(OC)cc(C2C(C#N)=C(N)Oc3n[nH]c(-c4ccncc4)c32)cc1OC (centres undefined)
COc1ccccc1N1CC(O)=C(c2nc3ccccc3s2)C1=N
OCCCNCc1ccccn1
Cn1c(=O)c(CCc2ccccc2)nc2cnc(Nc3ccccc3)nc21
COc1cc(C(=O)Nc2oc(-c3ccccc3)c(-c3ccccc3)c2C#N)cc(OC)c1OC
CC(C)(CNCC(O)c1ccccc1)N1CCOCC1 (centres undefined)
C[C@H](CCC(=O)NCC(=O)O)[C@H]1CC[C@H]2[C@H]3[C@@H](C[C@@H](O)[C@]12C)[C@]1(C)CC[C@H](O)C[C@@H]1C[C@@H]3O
CNc1ncnc2ccc(-c3cccc(NS(C)(=O)=O)c3)cc12
Cc1nn2c3cc(N4CCOCC4)ccc3nc2c2ccccc12
COc1ccc2[nH]c3ccc(OC)cc3c2c1
Nc1nc2c(ncn2[C@H]2CC[C@@H](CO)O2)c(=O)n1C(=O)c1ccccc1
O=C(c1ccc2c(c1)C(=O)N(c1ccc(Cl)cc1)C2=O)N1CCN(c2ccccn2)CC1
CCOc1ccccc1/C=c1\sc2nc(-c3ccco3)nn2c1=O

From PubChem BioAssay AID588 (National Center for Advancing Translational Sciences (NCATS), 2007)
